Compounds without any hit were thinned out: in the full panel of roughly 83,000, 20% have a hit.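 96-well plates, one dose, 48 hours. Percent growth reported; active if below 10.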 Values without a mark were called inactive. The source made the active and inactive calls.
Legend:
Assay in all cases: NCI-60 one-dose screen, 48 h (100 = growth as untreated, 0 = no growth, -100 = all killed)
DU-145 prostate = conditions: 10 µM unless noted
K-562 leukemia = conditions: 10 µM unless noted
MDA-MB-231 breast = conditions: 10 µM unless noted
RXF 393 renal = conditions: 10 µM unless noted
SF-268 CNS = conditions: 10 µM unless noted
SF-295 CNS = conditions: 10 µM unless noted
SF-539 CNS = conditions: 10 µM unless noted
UACC-257 melanoma = conditions: 10 µM unless noted
M14 melanoma = conditions: 10 µM unless noted
HCT-15 colon = conditions: 10 µM unless noted
HT29 colon = conditions: 10 µM unless noted
SNB-75 CNS = conditions: 10 µM unless noted
SNB-19 CNS = conditions: 10 µM unless noted
U251 CNS = conditions: 10 µM unless noted
PC-3 prostate = conditions: 10 µM unless noted
SK-MEL-5 melanoma = conditions: 10 µM unless noted
UACC-62 melanoma = conditions: 10 µM unless noted
LOX IMVI melanoma = conditions: 10 µM
SK-MEL-28 melanoma = conditions: 10 µM unless noted
MALME-3M melanoma = conditions: 10 µM unless noted

| SMILES | growth (DU-145 prostate) [%] | growth (K-562 leukemia) [%] | growth (MDA-MB-231 breast) | growth (RXF 393 renal) | growth (SF-268 CNS) [%] | growth (SF-295 CNS) [%] | growth (SF-539 CNS) [%] | growth (UACC-257 melanoma) [%] | growth (M14 melanoma) | growth (HCT-15 colon) [%] | growth (HT29 colon) | growth (SNB-75 CNS) | growth (SNB-19 CNS) | growth (U251 CNS) | growth (PC-3 prostate) [%] | growth (SK-MEL-5 melanoma) | growth (UACC-62 melanoma) [%] | growth (LOX IMVI melanoma) | growth (SK-MEL-28 melanoma) [%] | growth (MALME-3M melanoma) [%] |
| --- | --- | --- | --- | --- | --- | --- | --- | --- | --- | --- | --- | --- | --- | --- | --- | --- | --- | --- | --- | --- |
| CC1(C)OCC(COC(c2ccccc2)(c2ccccc2)c2ccccc2)O1 (stereo not drawn) | 100 | 111 | 91.7% | 116% | 94.2 | 99.2 | 104 | 91.7 | 95.1% | 100 | 91.9% | 89.3% | 100% | 95.3% | 89.2 | 105% | 99.3 | 89.1% | 103 | – |
| O=C(CCl)N1c2ccccc2Sc2c1ccc1ccccc21 | 93.9 | 55.7 | 76.4% | 70.4% | 70.4 | 94.5 | 84.7 | 89.4 | 61.1% | 39 | 69.4% | 60.2% | 88.9% | 63.8% | 70.6 | 84.5% | 78 | – | 111 | – |
| Cc1cc2nc(CC(=O)c3ccncc3)c(=O)[nH]c2cc1C | 100 | 91.1 | – | 96.4% | 94.2 | 92 | 60.8 | 107 | – | 94.6 | 105% | 86.2% | – | 77.2% | 95.6 | 98.1% | 88.9 | 106% | 109 | 109 |
| O=C(Cc1nc2cc(Cl)c(Cl)cc2nc1CC(=O)c1ccccc1)c1ccccc1 | 82.5 | 47.4 | – | 81.1% | 79.2 | 69.5 | 62.1 | 93.6 | 75.2% | 69.6 | 65.3% | 70.4% | – | 86.6% | 59.4 | 90.3% | 56.9 | 62.2% | 91.1 | 67.5 |
| COC(=O)[C@]1(C)CCC[C@]2(C)c3ccc(C(C)C)cc3C(=O)[C@@H](Br)[C@@H]12 | 102 | 72.4 | 82.9% | 74.2% | 102 | 91.4 | 98.2 | 92.5 | 90.6% | 69.6 | 76.2% | 80.4% | 98.3% | 91.1% | 86.8 | 90.4% | 90.6 | 79.7% | 100 | – |
| CCCCCCCCCCCC[S+](C)CC(=O)[O-] (stereo not drawn) | 54.8 | 30.7 | – | 0.613% (active) | 30.6 | 38.6 | 53.7 | 56.7 | 43.7% | 84.6 | 44.7% | 29.7% | – | 43.7% | 25 | -62.3% (active) | 31.8 | 32.9% | 62.9 | 51.2 |
| CCCCCCCCCCCCCCCCCC[S+](C)CC (stereo not drawn) | 64.3 | 47.9 | -2.38% (active) | -81% (active) | 30.6 | 68.8 | 31 | 45.8 | 4.94% (active) | 38.8 | 4.75% (active) | -25.1% (active) | 8.74% (active) | -57.5% (active) | 36.3 | -99.1% (active) | 19.3 | -51.6% (active) | 48.6 | – |

From PubChem BioAssay (NCI)
